In PubChem BioAssay AID2284078 (EPA ToxCast):
Activity calls are given as the source filed them. The calls were made as follows: active = hit-call score of the fitted dose curve at least 0.9, where 1 is the maximum; inactive = score below 0.9.

The compounds below were run against human CHK1 (CHEK1) CAMK Kinase, CHEK1 (gene 1111) (UniProt O14757) (assay: ERF_TW_ENZ_hCHK1: Eurofins (ERF) Enzymatic Radiometric [10 uM ATP] KinaseProfiler LeadHunter Assay for human CHK1 (CHEK1) CAMK Kinase).
Sequence of human CHK1 (CHEK1) CAMK Kinase, CHEK1 (gene 1111) (O14757 whole entry, looked up): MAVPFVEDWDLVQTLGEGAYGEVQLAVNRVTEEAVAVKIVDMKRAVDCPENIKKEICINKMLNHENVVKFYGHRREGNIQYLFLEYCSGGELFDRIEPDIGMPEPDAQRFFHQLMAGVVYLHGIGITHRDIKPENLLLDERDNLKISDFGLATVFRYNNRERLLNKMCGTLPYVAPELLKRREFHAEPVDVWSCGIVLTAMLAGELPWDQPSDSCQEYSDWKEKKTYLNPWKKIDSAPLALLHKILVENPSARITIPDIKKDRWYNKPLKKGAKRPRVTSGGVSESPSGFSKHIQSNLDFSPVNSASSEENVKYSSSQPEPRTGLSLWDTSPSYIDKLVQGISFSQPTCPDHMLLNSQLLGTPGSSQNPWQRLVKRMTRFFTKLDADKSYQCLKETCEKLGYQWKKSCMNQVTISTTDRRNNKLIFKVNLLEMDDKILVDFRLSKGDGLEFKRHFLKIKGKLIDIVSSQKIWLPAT
Procedure: ERF_TW_ENZ_hCHK1 is a biochemical, single-readout assay that uses extracted gene-proteins in a cell-free assay. Measurements were taken 0.5 hour after chemical dosing in a 96-well plate. See CHK1 Human CAMK Kinase Enzymatic Radiometric Assay [10 uM ATP], Panlabs.ERF_TW_ENZ_hCHK1 is an assay component calculated from the ERF_TW_ENZ_hCHK1 assay. It is designed to measure enzyme activity using a type of enzyme reporter as detected by scintillation counting with radiometry technology.Data from the assay component ERF_TW_ENZ_hCHK1 was analyzed at the assay endpoint, ERF_TW_ENZ_hCHK1, in the positive analysis fitting direction relative to DMSO as the negative control and baseline of activity. Using a type of enzyme reporter, loss-of-signal activity can be used to understand changes in enzymatic activity as they relate to gene CHEK1. To generalize the intended target to other relatable targets, this assay endpoint is annotated to the kinase intended target family, where the subfamily is serine/threonine kinase.
CHK1 (h) is incubated with 8 mM MOPS pH 7.0, 0.2 mM EDTA, 200 uM […], 10 mM MgAcetate and [gamma-33P]-ATP (specific activity and concentration as required). The reaction is initiated by the addition of the Mg/ATP mix. After incubation for 40 minutes at room temperature, the reaction is stopped by the addition of phosphoric acid to a concentration of 0.5%. An aliquot of the reaction is then spotted onto a filter and washed four times for 4 minutes in 0.425% phosphoric acid and once in methanol prior to drying and scintillation counting. Test Sample Requirements: Compound should be supplied in 100%DMSO. We require a stock solution at a concentration of at least 50x higher than the Final Assay Concentration of your cpd. A 10mM stock is also acceptable. When ordering fewer than 60 kinase assays, we need 120uL of 50x concentrated stock. For more than 60 assays, we need 420uL of 50xcc stock. Please apply the conversion if you provide 10mM stock solution or compounds in powder form (pre-weighed is required). From 50 cpds supplied as solids, the TAT will be extended.
In the case of O=C(/C=C/c1ccc(O)cc1)CC(=O)/C=C/c1ccc(O)cc1, the AC50 is reported as 2950 nM (active).
In the case of COc1cc(/C=C/C(=O)CC(=O)/C=C/c2ccc(O)c(OC)c2)ccc1O, the AC50 is reported as 2590 nM (active).
With COc1cc(CCC(=O)CC(=O)CCc2ccc(O)c(OC)c2)ccc1O the outcome was “inactive”.
